This note sets out measurements from PubChem BioAssay (NCATS).

Records with an inconclusive call do not appear. A call without a number means that no potency is given here. Calls of active or inactive are those of the source. Calls come from the whole dose curve; as a rule, active = well fitted inhibition curve with a large enough effect; inconclusive = small, poorly fitted or top-dose-only effect; inactive = no such curve, though single readings can be large or run the other way.

One assay deals with Retinaldehyde dehydrogenase 3 (Homo sapiens) (UniProt P47895). Briefly: qHTS for Inhibitors of the Aldehyde Dehydrogenase Family (ALDH1A3) Confirmatory screens (AID 2061311). Note: nearly all actives have a fitted effect of over 60% in size. Note: potency is the fitted concentration of half-maximal effect. The settings on record: ALDH inhibition qHTS; series mostly up to 46 µM. (In general: Quantitative high-throughput screening tests each substance at several concentrations.)
As for `CN(C)CCCNc1cc(O)c2ncccc2c1`, the Potency was 1.42 µM (active).
On to `Cc1nnc2ccc(N3CCC(NC(=O)c4cccc(C(F)(F)F)c4)CC3)nn12`, for which the Potency result is “inactive”.
Regarding `CCc1ccc(-n2c(=O)c3cccnc3n2CC(=O)N(CC)c2cccc(C)c2)cc1`, the Potency was 28.2 µM (active).
For `O=C(CSc1nc2ncccc2o1)Nc1ccc(Cl)cc1F`, the Potency was 10 µM (active).
Take `N#CNC(=O)c1ccc(-n2cccc2/C=C2\NC(=O)N(CC(=O)Nc3ccc(F)cc3)C2=O)cc1`: the Potency entry was “inactive”.
Regarding `CCOC(=O)Cn1c(=O)oc2cc(S(=O)(=O)N3CCN(c4ccc(Cl)cc4)CC3)ccc21`, the Potency result is “inactive”.
On the same count and under the same terms, the value for `CN(Cc1ccc(-c2ccc(C#N)cc2)o1)c1ccc(N2CCN(C(=O)OC(C)(C)C)CC2)cc1` was 11.3 µM (active); that for `CCn1cnc2c(Nc3ccc(CC(=O)N=C(N)N)cc3)nc(C#N)nc21` was “inactive”; that for `COC(=O)c1ccnc(NCc2ccc(O)c3ncccc23)c1` was 7.12 µM (active).
`CC(=O)Nc1sc2c(c1-c1ccc(N(C)C)cc1)CCNC2`: the Potency was 3.57 µM (active).
`CC(=O)Nc1sc2c(c1-c1ccc(N3CCN(C)CC3)cc1)CCNC2`: the Potency result was “inactive”.
On to `O=C(NCC(=O)N1CCC(c2ccccc2)CC1)c1cccc(-c2ccc(C(F)(F)F)cc2)c1`, for which the Potency result is “inactive”.

The target of another assay is Retinal dehydrogenase 2 (Homo sapiens) (UniProt O94788). Briefly: qHTS for Inhibitors of the Aldehyde Dehydrogenase Family (ALDH1A2) Confirmation screens (AID 2061314). Note: nearly all actives have a fitted effect of over 65% in size. Note: potency is the fitted concentration of half-maximal effect. Particulars: ALDH1A2 enzyme inhibition qHTS confirmation; series mostly up to 45.9 µM.
Take `CNc1sc(-c2cccc3ccccc23)nc1C#N`: the Potency is 11.3 µM (active).
On to `Cc1cccc(NC(=O)N2CC(Oc3ccc(-c4nc(C)no4)cc3)C2)c1`, for which the Potency result is “inactive”.
For `O=C(NCCc1nc2ccccc2n1CCCc1ccccc1)C1CCCCC1`, the Potency result was “inactive”.
As to `Cc1ccc(OCCn2c(CCNC(=O)c3ccccc3N)nc3ccccc32)cc1`, the Potency was 12.7 µM (active).
In the case of `CCc1ccc(-c2nn3c(C)nnc3s2)cc1NC(=O)c1ccc(-c2cccc(Cl)c2)o1`, the Potency is 12.7 µM (active).
As to `CC(=O)Nc1sc2c(c1-c1ccco1)CCNC2`, the Potency is 17.9 µM (active).
Regarding `CC(C)(O)c1ccccc1CC[C@H](SCC1(CC(=O)O)CC1)c1cccc(/C=C/c2ccc3ccc(Cl)cc3n2)c1`, the Potency result is “inactive”.
For `Cc1ccc(NC(=O)CSc2nc3ccccc3nc2N2CCOCC2)cc1`, the Potency is 2.29 µM (active).
The same measure, in the same setting: in the case of `CC(=O)c1ccc(NC(=O)c2cc(S(=O)(=O)N3CCOCC3)ccc2C)cc1` it was “inactive”.
As for `Cc1ccc(NS(=O)(=O)c2cc3c(cc2-c2ccco2)NC(=O)CO3)cc1C`, the Potency entry is “inactive”.
For the molecule `Cc1ccnc(NC(=S)N2CCN(c3ccc(Cl)cc3Cl)CC2)c1`, the Potency is 11.3 µM (active).
Same read-out and setting: in the case of `O=C(NCc1ccccc1)c1csc(N2CCN(c3ccc(Cl)cc3)CC2)n1` it was “inactive”.
Regarding `Cc1ccnc(NC(=S)N2CCNCC2)c1`, the Potency entry was “inactive”.
For `O=C(NCc1ccc2c(c1)OCO2)c1csc(N2CCN(c3ccc(F)cc3)CC2)n1`, the Potency result is “inactive”.
Still for that read-out and setting: the value for `CCOC(=O)c1ccc(-c2ccc3ncnc(NCc4ccc(C)o4)c3c2)o1` was 12.7 µM (active).
Consider `Cc1cc(N(C)S(=O)(=O)c2ccc(NC(=O)Cc3ccc(Cl)c(Cl)c3)cc2)no1`, for which the Potency result was “inactive”.
Same read-out and setting: the value for `O=C(Nc1cccc(Cc2ccccc2)c1)c1ccc(-c2cccc([N+](=O)[O-])c2)o1` was 12.7 µM (active); that for `O=C(Nc1cccc(Br)c1)c1cc(-c2ccc3c(c2)OCCO3)on1` was “inactive”; that for `COc1ccc(C2Nc3ccc(Cl)cc3C(=O)N2Cc2ccccc2)cc1COc1ccc(NC(C)=O)cc1` (stereo not drawn) was 11.3 µM (active).
With `C#CCOc1ccc(-c2no[n+]([O-])c2C#N)cc1`, the Potency is 7.98 µM (active).
For `O=C(N/N=C/c1ccc(Sc2ccccn2)o1)c1ccccc1`, the Potency entry is “inactive”.
In the case of `CCc1nnc2sc(-c3ccc(C)c(NC(=O)c4ccc(-c5cccc(Cl)c5)o4)c3)nn12`, the Potency was 3.18 µM (active).
Regarding `COc1ccc(C2=NS(=O)(=O)N(C)C(C(=O)Nc3ccc(OC(F)(F)F)cc3)=C2)cc1`, the Potency entry was “inactive”.

Another assay addresses Retinaldehyde dehydrogenase 3 (Homo sapiens) (UniProt P47895). Briefly: qHTS for Inhibitors of the Aldehyde Dehydrogenase Family (ALDH1A3) Primary screen (AID 2061315). Particulars: ALDH inhibition qHTS; series mostly up to 56 µM.
On to `CNc1sc(-c2cccc3ccccc23)nc1C#N`, for which the Potency entry is “inactive”.
As for `O=C(NCCc1nc2ccccc2n1CCCc1ccccc1)C1CCCCC1`, the Potency result was “inactive”.
As for `N#CNC(=O)c1ccc(-n2cccc2/C=C2\NC(=O)N(CC(=O)Nc3ccc(F)cc3)C2=O)cc1`, the Potency result was “inactive”.
`Cc1ccc(OCCn2c(CCNC(=O)c3ccccc3N)nc3ccccc32)cc1`: the Potency result is “inactive”.
For `Cc1cccc2c1NC(=O)/C2=C/c1cc(Cl)c(O)c(Cl)c1`, the Potency entry was “inactive”.
Still for that read-out and setting: in the case of `CCc1ccc(-c2nn3c(C)nnc3s2)cc1NC(=O)c1ccc(-c2cccc(Cl)c2)o1` it was “inactive”; in that of `CC(=O)C1CCC2(C)C3=C(CCC12C)C1(C)CCC(=O)C(C)(C)C1CC3` (stereo not drawn), “inactive”; in that of `CC(=O)Nc1sc2c(c1-c1ccco1)CCNC2`, “inactive”.
As for `CC(C)(O)c1ccccc1CC[C@H](SCC1(CC(=O)O)CC1)c1cccc(/C=C/c2ccc3ccc(Cl)cc3n2)c1`, the Potency result is “inactive”.
As to `C[C@@H](O)c1ccc(-c2ccc3ncnc(NCc4cccs4)c3c2)o1`, the Potency result was “inactive”.
Regarding `CCn1cnc2c(Nc3ccc(CC(=O)N=C(N)N)cc3)nc(C#N)nc21`, the Potency entry was “inactive”.
Take `Nc1ccccc1C(=O)NCc1ccco1`: the Potency entry was “inactive”.
Turning to `Cc1ccc(NS(=O)(=O)c2cc3c(cc2-c2ccco2)NC(=O)CO3)cc1C`, the Potency result is “inactive”.
Still for that read-out and setting: the value for `CCOC(=O)c1ccc(-c2ccc3ncnc(NCc4ccc(C)o4)c3c2)o1` was “inactive”.
Consider `O=C(Nc1cccc(Cc2ccccc2)c1)c1ccc(-c2cccc([N+](=O)[O-])c2)o1`, for which the Potency result was “inactive”.
For the molecule `COc1ccc(C2Nc3ccc(Cl)cc3C(=O)N2Cc2ccccc2)cc1COc1ccc(NC(C)=O)cc1` (stereo not drawn), the Potency entry was “inactive”.
The same measure, in the same setting: in the case of `COc1ccc(NC(=O)c2cccnc2)cc1S(=O)(=O)Nc1ccc(Br)cc1` it was “inactive”; in that of `C#CCOc1ccc(-c2no[n+]([O-])c2C#N)cc1`, “inactive”.
